About 750 (58%) of roughly 1,300 compounds were called active. The list shows a part of the results. A number with no mark means an inactive call.
Molecular target: Sulfhydryl oxidase 1 (Homo sapiens) (UniProt O00391)
Assay: QSOX1 enzyme inhibitors, primary screen, biochemical, ROS-Glo H2O2 luminescence, HTS (AID 1347418)
Conditions: recombinant QSOX1, ROS-Glo H2O2 luminescence; at 12.5 µM; hits give high values; active = any value above zero

Sulfhydryl oxidase 1 (Homo sapiens), sequence (O00391 whole entry, looked up): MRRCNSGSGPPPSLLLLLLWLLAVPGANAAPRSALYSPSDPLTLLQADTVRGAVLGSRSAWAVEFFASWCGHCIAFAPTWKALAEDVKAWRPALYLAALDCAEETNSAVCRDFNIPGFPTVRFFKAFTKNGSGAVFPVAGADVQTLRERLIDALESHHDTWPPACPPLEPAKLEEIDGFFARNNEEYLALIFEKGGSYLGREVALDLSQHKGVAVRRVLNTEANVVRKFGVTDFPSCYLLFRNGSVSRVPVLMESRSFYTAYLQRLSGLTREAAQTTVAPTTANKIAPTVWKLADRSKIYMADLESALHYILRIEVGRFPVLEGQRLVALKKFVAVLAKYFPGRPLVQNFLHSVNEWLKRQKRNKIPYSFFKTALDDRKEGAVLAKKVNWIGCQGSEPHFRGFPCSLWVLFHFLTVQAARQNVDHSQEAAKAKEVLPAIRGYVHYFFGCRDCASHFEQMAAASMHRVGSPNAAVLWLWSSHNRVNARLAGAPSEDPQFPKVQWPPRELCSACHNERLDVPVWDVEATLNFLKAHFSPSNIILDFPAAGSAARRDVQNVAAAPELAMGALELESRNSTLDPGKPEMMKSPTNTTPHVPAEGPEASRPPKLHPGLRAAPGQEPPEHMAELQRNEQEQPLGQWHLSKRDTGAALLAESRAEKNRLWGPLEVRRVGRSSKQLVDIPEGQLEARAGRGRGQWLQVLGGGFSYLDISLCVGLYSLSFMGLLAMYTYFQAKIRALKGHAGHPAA

Row | SMILES | inhibition
1 | O=C1NC(c2cccc([N+](=O)[O-])c2)=CCN1c1ccccc1O | 3.1% (active)
2 | CC1(C)NC(=O)N(c2ccc([N+](=O)[O-])c(C(F)(F)F)c2)C1=O | -0.4%
3 | C[C@]12C[C@H](O)[C@H]3[C@@H](CCC4=CC(=O)CC[C@@]43C)[C@@H]1CC[C@@H]2C(=O)CO | 1% (active)
4 | CCCCCC[C@@H]([C@@H](C)O)n1cnc2c(N)ncnc21 | -0.9%
5 | O=C(N[C@@H](Cc1ccccc1)C(=O)CCl)OCc1ccccc1 | -6.4%
6 | O=C(O)/C=C/c1cnc[nH]1 | 1% (active)
7 | c1ccc(C(NCCNC(c2ccccc2)c2ccccc2)c2ccccc2)cc1 | 6% (active)
8 | O=C1NCC2(CCN(CCc3ccccc3)CC2)O1 | -1%
9 | CC(C)COCC(CN(Cc1ccccc1)c1ccccc1)N1CCCC1 (configuration not stated) | 9.6% (active)
10 | C=CCN1CCc2c(cc(O)c(O)c2Cl)C(c2ccccc2)C1 (configuration not stated) | 31.6% (active)
11 | O=c1[nH]c(=O)c2nc3ccccc3nc2[nH]1 | 8% (active)
12 | CNc1ncnc2c1ncn2[C@H]1C[C@H](OP(=O)(O)O)[C@@H](COP(=O)(O)O)O1 | -3.3%
13 | COc1ccccc1N1CCN(CCN(C(=O)C2CCCCC2)c2ccccn2)CC1 | 9.7% (active)
14 | N=C(N)SCCc1ccc(CCSC(=N)N)cc1 | -2.2%
15 | COc1cccc(-c2cc(=O)c3ccccc3o2)c1N | 0.9% (active)
16 | C=C/C(C)=C/[C@@]1(C)SC(=O)C(C)=C1O | -4.2%
17 | CNC[C@H](O)c1cccc(O)c1 | -3.5%
18 | N[C@@H](CCC(=O)N[C@H](CSN=O)C(=O)NCC(=O)O)C(=O)O | -4.8%
19 | CN(C)c1nc(N(C)C)nc(N(C)C)n1 | -0.9%
20 | C[N+](C)(C)CCOP(=O)(O)OP(=O)([O-])OC[C@H]1O[C@@H](n2ccc(N)nc2=O)C(O)[C@H]1O (some centres not stated) | -0.3%
21 | Cn1cnc2c(NCc3ccccc3)nc(NCCO)nc21 | 1.3% (active)
22 | CN(C)CCCN1c2ccccc2Sc2ccc(C(F)(F)F)cc21 | 24.1% (active)
23 | CCCC[C@@]1(C2CCCC2)Cc2cc(OCC(=O)O)c(Cl)c(Cl)c2C1=O | 4.2% (active)

Row | SMILES | inhibition
24 | CC[C@@H](CO)Nc1nc(NCc2ccccc2)c2ncn(C(C)C)c2n1 | 6.3% (active)
25 | CN1CCc2ccccc2Cc2[nH]c3ccccc3c2CC1 | 6.3% (active)
26 | NCCCCCC(=O)O | 5% (active)
27 | CC1=NS(=O)(=O)c2cc(Cl)ccc2N1 | -1.4%
28 | Oc1ccc(C2CNCc3sccc32)cc1O (configuration not stated) | 15.7% (active)
29 | Oc1ccc(-c2nc(-c3ccc(F)cc3)c(-c3ccncc3)[nH]2)cc1 | 31.8% (active)
30 | Nc1nc2ccc(OC(F)(F)F)cc2s1 | -3.9%
31 | CCN(CC)C(C)CN1c2ccccc2Sc2ccccc21 (configuration not stated) | 50.6% (active)
32 | COC(=O)C1=C(C)NC(C)=C(C(=O)OCCN(C)Cc2ccccc2)C1c1cccc([N+](=O)[O-])c1 (configuration not stated) | -1.6%
33 | C#CCN(C)Cc1ccccc1 | -0.7%
34 | Nc1nc(OCC2CCCCC2)c2[nH]cnc2n1 | 0%
35 | N#C/C(=C\c1ccc(O)c(O)c1)C(=O)NCc1ccccc1 | 26.3% (active)
36 | COC(=O)c1c(C)[nH]c(C)c1C(=O)c1ccccc1Cc1ccccc1 | 1.9% (active)
37 | NC(=O)c1cc[n+](CC2=C(C(=O)O)N3C(=O)[C@@H](NC(=O)[C@@H](c4ccccc4)S(=O)(=O)[O-])[C@H]3SC2)cc1 | -1%
38 | O=C(CCCN1CCC(O)(c2ccc(Cl)cc2)CC1)c1ccc(F)cc1 | -4%
39 | OC[C@H]1O[C@@H](n2cnc3cncnc32)[C@H](O)[C@@H]1O | 4.9% (active)
40 | O=Nc1c(-c2c(O)[nH]c3cc(Br)ccc23)[nH]c2ccccc12 | 27.6% (active)
41 | CC(N)(Cc1ccc(O)cc1)C(=O)O (configuration not stated) | 0%
42 | O=C(O)c1cc(=O)c2ccccc2[nH]1 | 5.6% (active)
43 | Fc1ccc(C(OCCCc2cnc[nH]2)c2ccc(F)cc2)cc1 | 4.3% (active)
44 | O=C(O)CN(CCN(CC(=O)O)CC(=O)O)CCN(CC(=O)O)CC(=O)O | -5%
45 | CCNC(=O)[C@H]1O[C@@H](n2cnc3c(N)nc(NCCc4ccc(CCC(=O)O)cc4)nc32)C(O)[C@H]1O (some centres not stated) | 1.5% (active)
46 | O=C(c1ccc(OCCN2CCCCC2)cc1)c1c(-c2ccc(O)cc2)sc2cc(O)ccc12 | 20.1% (active)

Row | SMILES | inhibition
47 | CC(C)OC(=O)C(C)(C)Oc1ccc(C(=O)c2ccc(Cl)cc2)cc1 | -0.6%
48 | CC(=O)Oc1cc(C(C)C)c(OCCN(C)C)cc1C | 0.4% (active)
49 | Cn1ccc2cc3c(cc21)CCN3C(=O)Nc1cccnc1 | -2.2%
50 | CCCCCCCCCCC(C)(C)C(=O)Nc1c(OC)cc(OC)cc1OC | -1%
51 | CN(C)CCCN1c2ccccc2CCc2ccccc21 | 11.1% (active)
52 | CN(C)CCC(c1ccc(Cl)cc1)c1ccccn1 (configuration not stated) | 2.8% (active)
53 | N=C(N)SCCN | 6.4% (active)
54 | CN=C(NC#N)NCCSCc1nc[nH]c1C | 3.1% (active)
55 | CC(C)(C(=O)O)c1ccc(C(O)CCCN2CCC(C(O)(c3ccccc3)c3ccccc3)CC2)cc1 (configuration not stated) | -1.3%
56 | CN1CCC2(CCN3CCc4c(oc5ccccc45)C3C2)N(C)C1=O (configuration not stated) | -6.5%
57 | Cc1cc(C)c(/C=C2\C(=O)Nc3ccccc32)[nH]1 | 36.3% (active)
58 | O=C1CC2(CCCC2)CC(=O)N1CCCCN1CCN(c2ncccn2)CC1 | 1.2% (active)
59 | COc1cc2nc(N(C)CCCNC(=O)C3CCCO3)nc(N)c2cc1OC (configuration not stated) | 1.1% (active)
60 | CN(C)CCCc1cc(C(=O)Nc2ccc(-c3ccncc3)cc2)ccc1O | 2.5% (active)
61 | CC(O)C(O)[C@H]1CNc2nc(N)[nH]c(=O)c2N1 (some centres not stated) | 1.5% (active)
62 | O=C1O/C(=C/Br)CCC1c1cccc2ccccc12 (configuration not stated) | 2.5% (active)
63 | CCCCCCCCc1ccc(-c2ccc(C(=O)O)cc2)cc1 | -5.7%
64 | O=C1NC(=O)C(c2ccccc2[N+](=O)[O-])=C1Nc1ccc(O)c(Cl)c1 | 35.4% (active)
65 | COc1ccc2c(c1OC)C(=O)O[C@@H]2[C@H]1c2c(cc3c(c2OC)OCO3)CCN1C | -4.2%
66 | Fc1ccc(CN(C2=NCCN2)c2c(Cl)cccc2Cl)cc1 | 1.1% (active)
67 | CC(=O)[C@H]1CC[C@H]2[C@@H]3CCC4=CC(=O)CC[C@]4(C)[C@H]3CC[C@]12C | -0.5%
68 | CCN(CC)CCCN(c1ccccc1)C1Cc2ccccc2C1 | 40.2% (active)
69 | CSC(N)=NCCC[C@H](N)C(=O)O | 1.7% (active)

Row | SMILES | inhibition
70 | O=[N+]([O-])c1cccc2c(Br)[nH]nc12 | 5.3% (active)
71 | CC(C)(C)NCC(O)COc1cccc2[nH]c(=O)[nH]c12 (configuration not stated) | 0.2% (active)
72 | N#CC(=C(\N)Sc1ccccc1N)/C(C#N)=C(/N)Sc1ccccc1N | 44.1% (active)
73 | CC(N)=NCCCC[C@@H](N)C(=O)O | -0.6%
74 | CCCc1c(OCCCOc2ccc(OCC(=O)O)cc2)ccc(C(C)=O)c1O | 4.1% (active)
75 | COc1cc(C(O)CO)ccc1OS(=O)(=O)O (configuration not stated) | 0.6% (active)
76 | NC(=O)c1cn(Cc2c(F)cccc2F)nn1 | 1.3% (active)
77 | CCCCCCCC/C=C\CCCCCCCC(=O)NCc1ccc(O)c(OC)c1 | -4.3%
78 | CN1C2CCCC1CC(NC(=O)c1nn(C)c3ccccc13)C2 (configuration not stated) | 3% (active)
79 | CC(C(=O)O)c1ccc(CC2CCCC2=O)cc1 (configuration not stated) | 0.1% (active)
80 | CC1(C)CCC(NC(=O)[C@@H](N)CCC(=O)O)CC1 | -1.9%
81 | O=C(C1CCCCC1)N1CC(=O)N2CCc3ccccc3C2C1 (configuration not stated) | 1.7% (active)
82 | O=C(O)/C=C/c1ccc(O)c(O)c1 | 9.6% (active)
83 | Cc1cc2c(C(C)C)c(O)c(O)c(C=O)c2c(O)c1-c1c(C)cc2c(C(C)C)c(O)c(O)c(C=O)c2c1O | 50.4% (active)
84 | Cc1cn([C@H]2C[C@@H](N=[N+]=[N-])[C@@H](CO)O2)c(=O)[nH]c1=O | 1.9% (active)
85 | CCCOc1ccccc1-c1nc2n[nH]nc2c(=O)[nH]1 | -3%
86 | CCCCNc1ccc(C(=O)OCCN(C)C)cc1 | -1.8%
87 | CCCn1c(=O)c2[nH]c(C3CCCC3)nc2n(CCC)c1=O | 2.3% (active)
88 | NC1C=CC=C(C(=O)O)C1 (configuration not stated) | -2.2%
89 | CNCCCN1c2ccccc2CCc2ccccc21 | 5.2% (active)
90 | c1ccc(CN2CCC3(CCCc4ccccc43)CC2)cc1 | 3.6% (active)
91 | O=C(O)c1cccnc1Nc1cccc(C(F)(F)F)c1 | 3.2% (active)
92 | NC(=O)C1=C[N+](=C2OC(COP(=O)(O)OP(=O)([O-])OC[C@H]3O[C@@H](n4cnc5c(N)ncnc54)C(OP(=O)(O)O)[C@H]3O)C(O)C2O)C=CC1 (some centres not stated) | -0.9%

Row | SMILES | inhibition
93 | CCCN(CCC)C(=O)C(CCC(=O)O)NC(=O)c1ccccc1 (configuration not stated) | -6.3%
94 | O=c1cc(-c2ccccc2F)[nH]c2cc3c(cc12)OCO3 | 4.4% (active)
95 | CC1CN(S(=O)(=O)c2cccc3cnccc23)CCN1 (configuration not stated) | 3% (active)
96 | COc1cccc(C(=O)NCCN2CCN(c3ccc(Cl)cc3)CC2)c1 | 21.7% (active)
97 | Cc1cccc(/C=C/c2ccccc2)n1 | 13.7% (active)
98 | Nc1nc(N)c2nc(CNc3ccc(C(=O)NC(CCC(=O)O)C(=O)O)cc3)cnc2n1 (configuration not stated) | 0.7% (active)
99 | NC/C=C\C(=O)O | -0.4%
100 | N[C@H](CCCP(=O)(O)O)C(=O)O | -1.3%
101 | CC(N)C1CCC(C(=O)Nc2ccncc2)CC1 (configuration not stated) | 4.4% (active)
102 | CN(C)C(=O)n1nnnc1Cc1ccc(-c2ccccc2)cc1 | 5.2% (active)
103 | COc1cc(NS(C)(=O)=O)ccc1Nc1c2ccccc2nc2ccccc12 | 42.7% (active)
104 | Cc1ccc(/C(=C\CN2CCCC2)c2ccccn2)cc1 | -2.5%
105 | COC(=O)[C@@H](N)Cc1ccc(O)c(O)c1 | 1.3% (active)
106 | Nc1ncnc2c1nc(Br)n2C1OC2COP(=O)(O)O[C@@H]2C1O (some centres not stated) | -1.8%
107 | Cc1cn([C@H]2C=C[C@@H](CO)O2)c(=O)[nH]c1=O | 0.2% (active)
108 | CNc1ncnc2c1ncn2[C@@H]1O[C@H](CO)[C@H](O)C1O (some centres not stated) | -6.8%
109 | CCOC(=O)C1=C(C)NC(C)=C(C(=O)OC)C1c1cccc(Cl)c1Cl (configuration not stated) | 3% (active)
110 | CN(C)CCOC(C)(c1ccccc1)c1ccccn1 (configuration not stated) | -2.5%
111 | CCOC(=O)c1cnc2c(cnn2CC)c1NN=C(C)C | 0.7% (active)
112 | NC(N)=NC(N)=Nc1cccc(Cl)c1 | 9.6% (active)

From PubChem BioAssay AID1347418 (Sanford-Burnham Center for Chemical Genomics, 2020)
